Among the data in PubChem BioAssay (EPA / NIEHS) are outcome and AC50 values, retold here.

Active and inactive are the calls of the source. How the source made its calls: active means hit-call score of the fitted dose curve at least 0.9, where 1 is the maximum; inactive means score below 0.9.

Read-out in the assay: Transforming growth factor beta 1 (TGFb1), TGFB1 (gene 7040)
The assay can be described thus: BSK_KF3CT_TGFb1: BioMAP Diversity Plus: KF3CT Assay for Transforming growth factor beta 1 (TGFb1) Biomarker Activity (AID 2283072). The following applies: primary human keratinocytes with fibroblasts; actives raise or lower the signal. The protocol:
BSK_KF3CT is a cell-based, multiplexed-readout assay that uses keratinocytes and foreskin fibroblasts, a human skin primary cell co-culture, with measurements taken at 24 hours after chemical dosing in a 96-well plate.BSK_KF3CT_TGFb1 is an assay component measured in the BSK_KF3CT assay. It measures TGF-b1 antibody related to regulation of gene expression using ELISA technology.Data from the assay component BSK_KF3CT_TGFb1 was analyzed into 1 assay endpoint. This assay endpoint, BSK_KF3CT_TGFb1, was analyzed with bidirectional fitting relative to DMSO as the negative control and baseline of activity. Using a type of binding reporter, gain or loss-of-signal activity can be used to understand changes in the signaling as they relate to the gene TGFB1. Furthermore, this assay endpoint can be referred to as a primary readout, because this assay has produced multiple assay endpoints where this one serves a signaling function. To generalize the intended target to other relatable targets, this assay endpoint is annotated to the growth factor intended target family, where the subfamily is transforming growth factor beta.
The levels of cell surface (or secreted, indicated by the prefix "s") biomarker endpoints were measured by ELISA. Overt cytotoxicity to cells in confluent adherent cultures (all systems other than the BT system) was assessed by measuring total protein levels using sulforhodamine B (SRB) staining in parallel cultures at the time of biomarker measurements, indicated as SRB endpoints. For proliferation assays for adherent cell types, individual cell types are cultured at sub-confluence and relative cell numbers quantified by SRB staining at time points optimized for each system (48 h: 3C and CASM3C systems; 72 h: BT and HDF3CGF systems; 96 h: SAg system). SRB was performed by staining cells with 0.1% SRB after fixation with 10% TCA and reading wells at 560 nm.Viability and proliferation of PBMC (T cells) was quantified by Alamar Blue reduction for the SAg and BT systems. For PBMC viability (referred to as PBMC Cytotoxicity within the assay endpoint names), cells were plated (75,000/well in a 96-well plate) and then chemical samples added for 1 h before addition of activators, SEB and TSST-1 (20 ng/mL final concentration each). Cells were incubated for 90 h. Then, Alamar Blue (20 uL/well) (Invitrogen, Cat DAL1100) was added for 6 h, and the plates were read with a fluorescence microplate reader at 546/580 nm (excitation/emission). For PBMC proliferation, cells were plated and activated as above but incubated for only 16 h prior to addition of Alamar Blue. Plates were read after 6 h.
As to `CCNc1nc(NC(C)(C)C)nc(SC)n1`, the outcome was inactive.

Consider `C=C(C)C(=O)[O][Sn]([CH2]CCC)([CH2]CCC)[CH2]CCC`, for which the AC50 is 0.148 µM (active).

For `Oc1c(I)cc(I)cc1I`, the AC50 is 7.06 µM (active).

As for `Cc1ccccc1N`, the outcome was inactive.

As for `CC12CC1(C)C(=O)N(c1cc(Cl)cc(Cl)c1)C2=O` (stereo not given), the outcome was inactive.

For the compound `CC(C)c1ccc(CO)cc1`, the outcome was inactive.

For `Oc1ccc(-c2ccccc2)cc1`, the outcome was inactive.

Consider `CCOP(=S)(OCC)Oc1nc(Cl)c(Cl)cc1Cl`, for which the result was inactive.

As for `ClC1(Cl)C2(Cl)C3(Cl)C4(Cl)C(Cl)(Cl)C5(Cl)C3(Cl)C1(Cl)C5(Cl)C24Cl` (stereo not given), the outcome was inactive.

As for `CN(C)N=O`, the outcome was inactive.

Regarding `NC(=O)O`, the outcome was inactive.

`Nc1ncc([N+](=O)[O-])s1`: the result was inactive.

`CC(C)(C)c1cc(O)ccc1O`: the AC50 was 20 µM (active).

Take `CCSC(C)CC1CC(=O)C(C(CC)=NOC/C=C/Cl)=C(O)C1` (stereo not given): the outcome was inactive.

Turning to `O=C(O)C(Cl)(Cl)Cl`, the outcome was inactive.

On to `COP(=S)(OC)Oc1c(Cl)cc(C)cc1Cl`, for which the outcome was inactive.

For the compound `ClC1=C(Cl)[C@]2(Cl)[C@H]3[C@H]([C@H]4C=C[C@H]3C4)[C@@]1(Cl)C2(Cl)Cl`, the AC50 is 2.86 µM (active).

For the compound `C=CC(=O)OCCCCCC(C)C`, the result was inactive.

With `CCN1CCC2(CC1)COc1cc3c(cc12)N(C(=O)c1ccc(-c2ccc(-c4nnc(C)o4)cc2C)cc1)CC3`, the AC50 is 18.7 µM (active).

For `BrCCBr`, the outcome was inactive.

Take `O=C(O)C(F)(F)C(F)(F)C(F)(F)C(F)(F)C(F)(F)C(F)(F)F`: the result was inactive.

Turning to `Oc1cccc2cccnc12`, the AC50 was 2.35 µM (active).

For `C[C@]12CCC(=O)C[C@@H]1CC[C@@H]1[C@@H]2CC[C@]2(C)[C@@H](O)CC[C@@H]12`, the outcome was inactive.

Regarding `COP(=S)(OC)Oc1ccc(S(=O)(=O)N(C)C)cc1`, the result was inactive.

Consider `CC1(C)Cc2cccc(O)c2O1`, for which the result was inactive.

Take `CCOP(=S)(OCC)Oc1ccc(S(C)=O)cc1` (stereo not given): the result was inactive.

Take `CC(=O)C(Cl)C(=O)N(C)C` (stereo not given): the result was inactive.

Turning to `CCCCC(CC)CO[N+](=O)[O-]` (stereo not given), the outcome was inactive.

Consider `Nc1cccc2ccccc12`, for which the result was inactive.

Take `COc1cc(-c2ccc(N)c(OC)c2)ccc1N`: the outcome was inactive.

Consider `CCCCCCCCc1ccc(O)cc1`, for which the concentration at half-maximal activity (AC50) was 22.4 µM (active).

`O=[N+]([O-])c1ccc(O)c([N+](=O)[O-])c1`: the result was inactive.

`O=C(Nc1ccc2[nH]ccc2c1)c1cc2cc(F)ccc2n1Cc1cccc(F)c1`: the AC50 was 6.88 µM (active).

On to `CCOP(=S)(OCC)SCSP(=S)(OCC)OCC`, for which the result was inactive.

For `ClC(Cl)=C(Cl)C(Cl)=C(Cl)Cl`, the AC50 is 29.2 µM (active).

As to `COP(=S)(OC)Oc1cc(Cl)c(Cl)cc1Cl`, the AC50 was 36.3 µM (active).

As to `CC(C)(OO)c1ccccc1`, the result was inactive.

In the case of `CCCCCCCCC(=O)NCc1ccc(O)c(OC)c1`, the outcome was inactive.

Consider `O=C(OC1CCCCC1)c1ccccc1C(=O)OC1CCCCC1`, for which the AC50 was 2.62 µM (active).

As to `COC[C@H](C)N(C(=O)CCl)c1c(C)csc1C`, the result was inactive.

By AC50 is commonly meant the concentration giving half of the maximal activity seen.
